In PubChem BioAssay (NCATS):
Records with an inconclusive call do not appear. Entries that show only a call come without a potency. Active and inactive are the calls of the source. Unless noted, calls come from the whole dose curve; as a rule, active = well fitted curve in the direction sought with a large enough effect; inconclusive = small, poorly fitted or top-dose-only effect, or another doubt; inactive = no such curve, though single readings can be large; an effect the other way counts as inactive or inconclusive.

Key:
[1] = qHTS for differential inhibitors of proliferation of Plasmodium falciparum line D10 (AID 1877);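 note: parasites grown with compound for 72 h before DNA staining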
[2] = qHTS for differential inhibitors of proliferation of Plasmodium falciparum line W2 (AID 1883); conditions: Potency: Plasmodium falciparum W2 proliferation inhibition;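 note: potency is the fitted concentration of half-maximal effect; parasites grown with compound for 72 h before lysis and staining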
[3] = biological target: ATP-dependent DNA helicase Q1 (Homo sapiens) (UniProt P46063); assay: qHTS Validation Assay for Inhibitors of RecQ-Like Dna Helicase 1 (RECQ1) (AID 2353)
Sequence of ATP-dependent DNA helicase Q1 (Homo sapiens) (P46063 whole entry, looked up): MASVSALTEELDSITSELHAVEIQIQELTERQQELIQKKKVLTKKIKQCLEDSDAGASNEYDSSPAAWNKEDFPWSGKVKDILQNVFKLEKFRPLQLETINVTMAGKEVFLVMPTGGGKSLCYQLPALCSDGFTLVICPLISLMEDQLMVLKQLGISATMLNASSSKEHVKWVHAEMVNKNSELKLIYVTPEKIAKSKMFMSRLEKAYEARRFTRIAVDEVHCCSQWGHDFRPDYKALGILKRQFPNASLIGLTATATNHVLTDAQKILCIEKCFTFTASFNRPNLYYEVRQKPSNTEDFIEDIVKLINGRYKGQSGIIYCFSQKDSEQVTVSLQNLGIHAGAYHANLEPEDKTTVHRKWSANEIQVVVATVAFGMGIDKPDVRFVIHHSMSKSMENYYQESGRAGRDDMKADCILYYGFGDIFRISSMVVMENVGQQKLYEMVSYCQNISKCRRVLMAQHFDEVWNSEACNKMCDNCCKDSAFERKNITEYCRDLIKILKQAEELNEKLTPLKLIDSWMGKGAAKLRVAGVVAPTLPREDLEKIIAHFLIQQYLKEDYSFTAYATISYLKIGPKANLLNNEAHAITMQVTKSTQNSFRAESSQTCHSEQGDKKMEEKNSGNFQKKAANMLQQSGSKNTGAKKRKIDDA
How it was run: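 RECQ1T1 50 nM; forked duplex (20 bp + 30-nt ss tails) 200 nM, ATP 2 mM final; pH 8.0, 2 mM MgCl2, 2.5 ug/ml poly(dI-dC); 15 min compound preincubation; discontinuous kinetic read over 2 h at RT.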

[4] = biological target: RecQ-like DNA helicase BLM (Homo sapiens) (UniProt P54132); assay: qHTS Validation Assay for Inhibitors of Bloom's syndrome helicase (BLM) (AID 2364)
Sequence of RecQ-like DNA helicase BLM (Homo sapiens) (P54132 whole entry, looked up): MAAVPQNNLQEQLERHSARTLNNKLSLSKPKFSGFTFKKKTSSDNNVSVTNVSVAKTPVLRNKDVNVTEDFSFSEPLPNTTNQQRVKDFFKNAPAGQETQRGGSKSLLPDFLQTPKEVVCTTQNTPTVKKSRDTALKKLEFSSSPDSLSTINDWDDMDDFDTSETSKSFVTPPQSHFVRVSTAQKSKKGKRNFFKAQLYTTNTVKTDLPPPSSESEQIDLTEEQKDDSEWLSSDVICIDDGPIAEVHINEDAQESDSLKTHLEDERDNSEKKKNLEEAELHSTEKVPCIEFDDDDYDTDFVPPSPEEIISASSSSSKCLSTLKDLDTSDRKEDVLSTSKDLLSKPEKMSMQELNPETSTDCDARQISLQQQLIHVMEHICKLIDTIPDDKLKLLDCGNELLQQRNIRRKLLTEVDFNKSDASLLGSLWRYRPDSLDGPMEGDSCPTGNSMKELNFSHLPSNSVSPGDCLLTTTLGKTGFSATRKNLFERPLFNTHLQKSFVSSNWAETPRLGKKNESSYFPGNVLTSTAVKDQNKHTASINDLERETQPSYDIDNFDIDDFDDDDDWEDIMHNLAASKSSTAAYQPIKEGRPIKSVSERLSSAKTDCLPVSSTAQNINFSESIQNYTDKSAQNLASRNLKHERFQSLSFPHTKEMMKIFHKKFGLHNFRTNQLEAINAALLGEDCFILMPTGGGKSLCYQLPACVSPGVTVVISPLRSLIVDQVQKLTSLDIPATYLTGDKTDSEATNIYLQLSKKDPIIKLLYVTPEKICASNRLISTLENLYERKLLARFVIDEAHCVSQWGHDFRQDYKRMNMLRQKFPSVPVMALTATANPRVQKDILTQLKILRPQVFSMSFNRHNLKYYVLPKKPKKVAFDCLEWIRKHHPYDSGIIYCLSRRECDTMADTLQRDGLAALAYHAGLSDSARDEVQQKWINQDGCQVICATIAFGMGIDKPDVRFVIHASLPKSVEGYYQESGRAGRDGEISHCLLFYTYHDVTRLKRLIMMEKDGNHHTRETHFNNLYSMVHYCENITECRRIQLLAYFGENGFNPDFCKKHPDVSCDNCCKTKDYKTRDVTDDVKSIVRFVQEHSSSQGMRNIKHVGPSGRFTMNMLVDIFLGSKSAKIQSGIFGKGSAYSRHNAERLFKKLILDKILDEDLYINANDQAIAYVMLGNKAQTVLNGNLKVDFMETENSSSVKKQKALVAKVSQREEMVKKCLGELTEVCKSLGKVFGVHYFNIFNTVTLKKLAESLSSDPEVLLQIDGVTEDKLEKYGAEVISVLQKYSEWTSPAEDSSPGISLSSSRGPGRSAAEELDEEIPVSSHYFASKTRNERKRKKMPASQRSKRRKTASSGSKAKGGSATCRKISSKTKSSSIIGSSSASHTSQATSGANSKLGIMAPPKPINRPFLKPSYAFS
How it was run: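 50 nM BLM preincubated 15 min at room temperature with compound in pH 8.0 Tris buffer containing 2.5 ug/ml poly(dI-dC); started with 200 nM TAMRA/BHQ-2 forked duplex and 2 mM ATP (final). Unwinding read as TAMRA fluorescence increase, two reads 2 h apart.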

[5] = Cytometric Cell-Based qHTS for Inhibitors of the mTORC1 Signaling Pathway in MEF (Tsc2-/-, p53-/-) Cells (AID 2660);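 note: Tsc2 and p53 null MEFs carrying empty vector with compound for 24 h; percent of cells above a phospho-rpS6 to PI ratio cutoff in each well; series mostly up to about 38 µM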
How it was run: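 Cells are plated, treated with compound for 24 hrs at 37 degree Celsius, then fixed, blocked and immunostained for phospho-rpS6 Ser235/236. Propidium iodide counterstain follows. Per-well % positive cells is derived from the PI-normalized phospho-S6 signal.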

[6] = High Content Imaging Cell-Based qHTS for Inhibitors of the mTORC1 Signaling Pathway in MEF (Tsc2-/-, p53-/-) Cells (AID 2666);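 note: percent of cells scored positive for phospho-rpS6 Ser235/236 immunostaining by imaging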
How it was run: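 MEF Tsc2-/- p53-/- (empty vector), DMEM/10% FBS; cpd 24 h 37 °C; PFA fix, Alexa-488 p-rpS6 S235/236 Ab, Hoechst; imaged; rapamycin-defined inhibition; % positive cells/well.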

[7] = High Content Imaging Cell-Based qHTS for Inhibitors of the mTORC1 Signaling Pathway in MEF Cells (AID 2667);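 note: Tsc2-/- p53-/- MEFs stably re-expressing wild-type Tsc2 exposed 24 h; series mostly up to about 38 µM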
How it was run: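 Read-out is the share of phospho-rpS6-positive cells per well, from Hoechst-normalized Alexa-488 Ser235/236 staining imaged on IN Cell. Cells: WT Tsc2-expressing Tsc2-/-, p53-/- MEFs exposed to compound for 24 hrs.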

[8] = Cytometry Cell-Based qHTS for Inhibitors of the mTORC1 Signaling Pathway in MEF cells (AID 2668);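 note: Tsc2-/- p53-/- mouse embryonic fibroblasts stably re-expressing wild-type Tsc2; percent cells positive for phospho-rpS6 Ser235/236 relative to propidium iodide stain; series mostly up to about 38 µM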
How it was run: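 MEFs (Tsc2-/-, p53-/- stably expressing WT Tsc2) treated 24 h at 37 degree Celsius, fixed, stained with Alexa-488 anti-phospho-rpS6 Ser235/236 and propidium iodide; Acumen laser scanning. Reported as % positive cells, phospho-S6 normalized to PI.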

[9] = Validation screen for small molecules that induce DNA re-replication in MCF 10A normal breast cells (AID 463097); note: nearly all actives have a fitted effect of over 60% in size; note: potency is the fitted concentration of half-maximal effect
How it was run: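 MCF 10A cells exposed to compound 48 hr at 37 C, 5% CO2, then Hoechst-stained 40 min. Laser-scanning imaging of nuclear DNA content (405 nm ex, 500-530 nm em); re-replication scored as rise in nuclei with elevated fluorescence intensity.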

[10] = biological target: Ubiquitin carboxyl-terminal hydrolase 2 (Homo sapiens) (UniProt O75604); assay: qHTS Validation Assay for Inhibitors of Ubiquitin-specific Protease USP2a Using CHOP2 as the Reporter (AID 463106)
Sequence of Ubiquitin carboxyl-terminal hydrolase 2 (Homo sapiens) (O75604 whole entry, looked up): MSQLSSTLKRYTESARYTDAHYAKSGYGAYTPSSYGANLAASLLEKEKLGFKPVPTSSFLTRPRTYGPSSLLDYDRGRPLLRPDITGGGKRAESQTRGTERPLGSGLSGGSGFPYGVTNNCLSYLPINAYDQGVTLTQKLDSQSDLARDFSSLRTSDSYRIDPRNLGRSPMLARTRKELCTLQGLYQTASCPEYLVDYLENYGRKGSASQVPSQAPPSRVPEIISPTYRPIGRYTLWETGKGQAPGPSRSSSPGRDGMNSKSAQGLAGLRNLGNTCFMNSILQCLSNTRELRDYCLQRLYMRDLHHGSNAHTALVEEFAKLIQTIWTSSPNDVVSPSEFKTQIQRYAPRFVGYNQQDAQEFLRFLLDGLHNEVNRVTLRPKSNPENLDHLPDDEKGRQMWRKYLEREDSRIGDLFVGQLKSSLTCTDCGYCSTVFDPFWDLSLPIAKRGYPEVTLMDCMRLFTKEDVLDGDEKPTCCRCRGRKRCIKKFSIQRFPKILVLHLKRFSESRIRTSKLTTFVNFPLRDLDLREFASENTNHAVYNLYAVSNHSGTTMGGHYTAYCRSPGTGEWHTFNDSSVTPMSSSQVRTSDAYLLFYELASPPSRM
How it was run: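 Fluorescence read-out at Ex 485nm/Em 531nm after 60min RT, following addition of 25nM Ub-CHOP2 plus 25nM reporter substrate to USP2 core (10nM) pretreated 30min with compound. Data normalized to NEM full inhibition; concentration-response curves fitted.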

[11] = biological target: DNA polymerase III PolC-type (Bacillus subtilis (strain 168)) (UniProt P13267); assay: qHTS Validation Assay for the Inhibitors of DNA Replication in Gram-Positive Bacteria (AID 485295);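 note: PicoGreen fluorescence of double-stranded DNA made on primed circular M13 template; series mostly up to about 57 µM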
Sequence of DNA polymerase III PolC-type (Bacillus subtilis (strain 168)) (P13267 whole entry, looked up): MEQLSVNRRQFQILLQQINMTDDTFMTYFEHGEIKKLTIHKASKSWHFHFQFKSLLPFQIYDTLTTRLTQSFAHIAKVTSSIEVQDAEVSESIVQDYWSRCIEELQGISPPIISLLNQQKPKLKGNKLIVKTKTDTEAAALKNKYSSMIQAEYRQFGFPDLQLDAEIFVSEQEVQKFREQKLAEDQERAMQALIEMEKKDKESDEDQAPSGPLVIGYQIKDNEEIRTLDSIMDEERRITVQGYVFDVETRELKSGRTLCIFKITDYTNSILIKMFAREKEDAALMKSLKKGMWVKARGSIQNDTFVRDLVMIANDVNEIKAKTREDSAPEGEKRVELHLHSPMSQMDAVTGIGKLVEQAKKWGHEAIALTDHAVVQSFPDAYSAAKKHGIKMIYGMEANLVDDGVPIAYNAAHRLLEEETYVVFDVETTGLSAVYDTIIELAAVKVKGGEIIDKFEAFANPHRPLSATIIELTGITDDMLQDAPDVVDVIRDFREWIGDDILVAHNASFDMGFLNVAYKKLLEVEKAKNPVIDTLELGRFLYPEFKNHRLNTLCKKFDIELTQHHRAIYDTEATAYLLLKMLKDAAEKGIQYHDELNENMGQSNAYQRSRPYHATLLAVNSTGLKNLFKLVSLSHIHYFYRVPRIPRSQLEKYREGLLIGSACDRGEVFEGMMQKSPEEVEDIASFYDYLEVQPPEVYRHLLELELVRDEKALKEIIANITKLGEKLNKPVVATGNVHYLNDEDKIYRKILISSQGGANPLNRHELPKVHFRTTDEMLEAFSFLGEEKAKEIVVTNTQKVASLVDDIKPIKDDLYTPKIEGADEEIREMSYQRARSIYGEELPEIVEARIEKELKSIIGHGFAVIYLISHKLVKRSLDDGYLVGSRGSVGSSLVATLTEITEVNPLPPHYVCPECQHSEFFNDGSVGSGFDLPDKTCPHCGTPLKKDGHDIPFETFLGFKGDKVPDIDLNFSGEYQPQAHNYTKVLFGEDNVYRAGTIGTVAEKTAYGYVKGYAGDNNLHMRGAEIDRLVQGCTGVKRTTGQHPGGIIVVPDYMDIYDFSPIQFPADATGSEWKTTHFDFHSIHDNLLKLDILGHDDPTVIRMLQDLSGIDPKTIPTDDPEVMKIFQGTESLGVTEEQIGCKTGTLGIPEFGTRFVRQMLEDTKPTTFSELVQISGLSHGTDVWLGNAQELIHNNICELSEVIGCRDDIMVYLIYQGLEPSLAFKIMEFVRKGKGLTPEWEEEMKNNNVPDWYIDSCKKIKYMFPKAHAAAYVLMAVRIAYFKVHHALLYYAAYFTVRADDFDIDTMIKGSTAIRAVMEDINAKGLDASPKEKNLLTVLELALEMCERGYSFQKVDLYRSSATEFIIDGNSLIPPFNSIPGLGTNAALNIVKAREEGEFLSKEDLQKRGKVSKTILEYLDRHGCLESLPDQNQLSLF
How it was run: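 Reconstituted B. subtilis Pol III holoenzyme (PolC, beta clamp, SSB, primase) preincubated with compound, then M13Gori single-stranded circular template with dNTPs/NTPs added; room temperature reaction. Stopped with EDTA/PicoGreen; dsDNA fluorescence read, EDTA as full-inhibition control.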

[12] = biological target: Tumor susceptibility gene 101 protein (Homo sapiens) (UniProt Q99816); assay: qHTS Validation Assay for Iinhibitors of HIV-1 Budding by Blocking the Interaction of PTAP/TSG101 (AID 485342; calls by dose curve)
Sequence of Tumor susceptibility gene 101 protein (Homo sapiens) (Q99816 whole entry, looked up, the tested form may be a part): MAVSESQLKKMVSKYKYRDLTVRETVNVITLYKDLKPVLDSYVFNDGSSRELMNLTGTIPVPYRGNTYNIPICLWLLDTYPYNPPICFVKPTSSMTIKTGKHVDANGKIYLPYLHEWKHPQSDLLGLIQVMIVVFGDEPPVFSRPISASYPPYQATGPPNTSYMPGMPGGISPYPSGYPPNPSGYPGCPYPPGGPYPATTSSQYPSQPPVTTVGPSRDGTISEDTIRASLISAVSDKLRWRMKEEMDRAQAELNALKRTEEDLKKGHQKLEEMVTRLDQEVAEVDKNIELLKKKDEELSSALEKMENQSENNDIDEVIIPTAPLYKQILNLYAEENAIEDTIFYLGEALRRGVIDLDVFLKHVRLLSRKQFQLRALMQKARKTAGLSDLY
How it was run: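 Tsg101 binding domain (10 uM) with FITC-labeled PTAP peptide (50 nM) in HEPES pH 7.5 buffer, 20 min at r.t. with compounds. Binding measured by fluorescence polarization.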

[13] = qHTS Validation Assay to Find Inhibitors of Chronic Active B-Cell Receptor Signaling (AID 485345; active = well fitted curve in the direction sought with a large enough effect in the main read-out, with a control signal flat, not every such curve was filed as active)
How it was run: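 TMD8 ABC-DLBCL cells stably carrying doxycycline-inducible IkappaBalpha–green luciferase fusion plus unfused red luciferase; compounds 46 uM to 3 nM, 4 h at 37C with doxycycline. Corrected green/red luminescence ratio normalized to 10 uM MG-132 and basal cell wells; curves fitted.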

[14] = qHTS for differential inhibitors of proliferation of Plasmodium falciparum line Dd2 (AID 1882); conditions: Potency: Plasmodium falciparum Dd2 proliferation inhibition; note: series mostly up to about 29 µM; nearly all actives have a fitted effect of over 65% in size
How it was run: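 SYBR Green DNA fluorescence (ex 485, em 535 nm) after overnight lysis quantifies parasite growth; compound exposure lasted 72 h at 37 C on infected red cells at 2.5% hematocrit, 0.3% parasitemia (final). Artemisinin 0.29 uM and vehicle wells define normalization.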

[15] = qHTS Assay for Modulators of Human Peripheral Myelin Protein 22 (PMP22) Expression/Activity (AID 1967; active = well fitted curve in the direction sought with a large enough effect in the signal ratio; the % refers to the signal ratio)
How it was run: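 Mouse MSC80 Schwann cells carrying Pmp22 promoter–green click beetle luciferase plus EF-alpha–red luciferase control, dosed 24 h at 37 °C. Dual-filter luminescence, overlap-corrected; %Activity from green/red ratio normalised to untreated cells, concentration-response curves fitted.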

[16] = biological target: Ferritin light chain (Equus caballus) (UniProt P02791); assay: qHTS Validation Assay for Identification of Novel General Anesthetics (AID 2323); note: series mostly up to about 77 µM
Sequence of Ferritin light chain (Equus caballus) (P02791 2-175 limits assumed): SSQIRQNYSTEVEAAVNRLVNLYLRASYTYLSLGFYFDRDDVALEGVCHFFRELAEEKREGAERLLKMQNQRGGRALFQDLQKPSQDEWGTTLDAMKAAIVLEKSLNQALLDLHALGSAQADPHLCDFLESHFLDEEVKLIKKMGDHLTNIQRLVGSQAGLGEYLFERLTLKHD
How it was run: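 Horse-spleen apoferritin (10 uM) in PBS with 50% saturated 1-aminoanthracene; compounds pin-transferred, 10 min at room temperature. Fluorescence read at 380/535 nm, normalized to free 1-AMA and 1-AMA/apoferritin values; four-parameter Hill fit.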

[17] = qHTS for differential inhibitors of proliferation of Plasmodium falciparum line HB3 (AID 1886); conditions: Potency: Plasmodium falciparum HB3 proliferation inhibition;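 note: parasites grown with compound for 72 h before SYBR Green readout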

SMILES | Potency [1] | Potency [2] | Potency [3] | Potency [4] | outcome [5] | Potency [6] | Potency [7] | Potency [8] | Potency [9] | Potency [10] | Potency [11] | outcome [12] | outcome [13] | Potency [14] | outcome [15] | Potency [16] | Potency [17]
c1ccc2c(c1)CC(N1CCN(c3cccc4c3OCCO4)CC1)C2 | inactive | 5.01 µM (active) | inactive | inactive | inactive | inactive | inactive | inactive | inactive | inactive | inactive | inactive | inactive | – | – | – | –
Oc1cc2c(cc1O)C(c1ccccc1)CNCC2 (stereo not given) | – | 11.2 µM (active) | inactive | – | inactive | inactive | inactive | inactive | inactive | inactive | inactive | inactive | inactive | inactive | inactive | inactive | –
CC(C)(CO)Cc1cc(C(C)(C)C)c(O)c(C(C)(C)C)c1 | – | 10 µM (active) | inactive | – | inactive | inactive | inactive | inactive | – | inactive | – | – | – | inactive | – | – | –
CCCC[C@@]1(C2CCCC2)Cc2cc(OCC(=O)O)c(Cl)c(Cl)c2C1=O | – | 10 µM (active) | inactive | – | inactive | inactive | inactive | inactive | – | inactive | – | inactive | inactive | inactive | inactive | inactive | –
CCSC(=N)N | inactive | – | inactive | – | inactive | inactive | inactive | inactive | inactive | – | – | inactive | inactive | – | inactive | inactive | inactive
O=c1[nH]c(=O)c2nc3ccccc3nc2[nH]1 | – | – | inactive | – | inactive | inactive | inactive | inactive | inactive | inactive | inactive | – | inactive | inactive | – | – | inactive
COc1cc2c(CCNC(C)=O)c[nH]c2cc1O | inactive | – | inactive | inactive | inactive | inactive | inactive | inactive | inactive | inactive | inactive | inactive | inactive | – | inactive | inactive | inactive
Cc1nc2c(OCc3ccccc3)cccn2c1CC#N | – | – | inactive | – | inactive | inactive | inactive | inactive | inactive | inactive | – | inactive | – | inactive | – | inactive | inactive
COc1ccccc1N1CCN(CCCNc2c(C)c(=O)n(C)c(=O)n2C)CC1 | – | 8.91 µM (active) | inactive | inactive | inactive | inactive | inactive | inactive | inactive | inactive | inactive | inactive | – | inactive | – | inactive | –
O=c1cc(-c2ccccc2)[nH]c2nc(Cl)ccc12 | – | 10 µM (active) | inactive | – | inactive | inactive | inactive | – | 6.31 µM (active) | inactive | inactive | inactive | – | inactive | – | inactive | –
